Source: PubChem BioAssay AID1159580 (chemical genetic matrix, 2015)
Where “and” joins values, the source holds several entries; their conditions need not be identical. Identical values can stand only once. Hit rate of the full screen: of about 5,500 compounds, about 2,000 (36%) were called active. Not shown: some 18% with an inconclusive outcome. Rule as the data show it: active = normalized growth mostly below about 0.91 (no sharp cut-off); inconclusive = no clear call, values can overlap the other calls; inactive = mostly above about 0.92. The list shows a part of the results.

Assay: chemical genetic growth profiling, strain panel (AID 1159580);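 also: tested at 20 µM; growth read once vehicle control cultures reached saturation at 30 °C; 1 = growth at the plate median or of vehicle wells; lower values mean less growth of the strain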
Settings: growth OD

Measured: normalized growth

CN1CCC(=C2c3ccccc3CC(=O)c3sccc32)CC1
inactive: S. cerevisiae deletion strains, locus YKL009W, strain mrt4, hits give low values 1.02 | S. cerevisiae deletion strains, locus YKL068W, hits give low values 1.02 | S. cerevisiae deletion strains, locus YKL085W, strain MDH1 (second series), hits give low values 1.01 | S. cerevisiae deletion strains, locus YKL085W, strain MDH1, hits give low values 1.01 | S. cerevisiae deletion strains, locus YKL160W, strain elf1, hits give low values 0.987 | S. cerevisiae deletion strains, locus YKL190W, strain CNB1, hits give low values 1.01 | S. cerevisiae deletion strains, locus YKR001C, strain vps1, hits give low values 1.01 | S. cerevisiae deletion strains, locus YKR026C, strain gcn3, hits give low values 0.981 | S. cerevisiae deletion strains, locus YKR091W, strain srl3, hits give low values 0.979 | S. cerevisiae deletion strains, locus YLL001W, strain dnm1, hits give low values 0.935 | S. cerevisiae deletion strains, locus YLL026W, hits give low values 0.963 | S. cerevisiae deletion strains, locus YLL041C, strain sdh2, hits give low values 0.986 | S. cerevisiae deletion strains, locus YLR027C, strain aat2, hits give low values 0.973 | S. cerevisiae deletion strains, locus YLR039C, strain RIC1, hits give low values 0.996 | S. cerevisiae deletion strains, locus YLR058C, strain SHM2, hits give low values 1 | S. cerevisiae deletion strains, locus YLR102C, strain apc9, hits give low values 1.01 | S. cerevisiae deletion strains, locus YLR113W, strain HOG1, hits give low values 1.02 | S. cerevisiae deletion strains, locus YLR221C, strain rsa3, hits give low values 1.04 | S. cerevisiae deletion strains, locus YLR258W, strain gsy2, hits give low values 1.01 | S. cerevisiae deletion strains, locus YLR262C, strain YPT6 (second series), hits give low values 0.956 | S. cerevisiae deletion strains, locus YLR262C, strain YPT6, hits give low values 1 | S. cerevisiae deletion strains, locus YLR268W, strain sec22, hits give low values 1.03 | S. cerevisiae deletion strains, locus YLR320W, strain mms22, hits give low values 1.02 | S. cerevisiae deletion strains, locus YLR330W, strain CHS5, hits give low values 1 | S. cerevisiae deletion strains, locus YLR342W, strain FKS1 (second series), hits give low values 0.991 | S. cerevisiae deletion strains, locus YLR342W, strain FKS1, hits give low values 0.967 | S. cerevisiae deletion strains, locus YLR357W, strain rsc2, hits give low values 0.969 | S. cerevisiae deletion strains, locus YLR370C, strain arc18, hits give low values 0.971 | S. cerevisiae deletion strains, locus YLR371W, strain rom2, hits give low values 1.01 | S. cerevisiae deletion strains, locus YLR384C, strain iki3, hits give low values 0.974 | S. cerevisiae deletion strains, locus YLR418C, strain cdc73, hits give low values 0.976 | S. cerevisiae deletion strains, locus YML016C, strain PPZ1, hits give low values 1.01 | S. cerevisiae deletion strains, locus YML032C, strain rad52, hits give low values 1.02 | S. cerevisiae deletion strains, locus YML120C, strain ndi1, hits give low values 0.965 | S. cerevisiae deletion strains, locus YML124C, strain tub3, hits give low values 1.01 | S. cerevisiae deletion strains, locus YMR058W, strain fet3, hits give low values 0.979 | S. cerevisiae deletion strains, locus YMR078C, strain ctf18, hits give low values 1 | S. cerevisiae deletion strains, locus YMR125W, strain sto1, hits give low values 0.955 | S. cerevisiae deletion strains, locus YMR129W, hits give low values 0.981 | S. cerevisiae deletion strains, locus YMR205C, strain PFK2, hits give low values 0.987 | S. cerevisiae deletion strains, locus YMR223W, strain ubp8, hits give low values 0.993 | S. cerevisiae deletion strains, locus YMR231W, strain pep5, hits give low values 0.974 | S. cerevisiae deletion strains, locus YMR263W, strain SAP30, hits give low values 1.02 | S. cerevisiae deletion strains, locus YMR307W, strain GAS1, hits give low values 0.971 | S. cerevisiae deletion strains, locus YNL067W, strain RPL9B, hits give low values 1.02 | S. cerevisiae deletion strains, locus YNL071W, strain lat1, hits give low values 0.987 | S. cerevisiae deletion strains, locus YNL128W, strain TEP1, hits give low values 1.01 and 0.992 | S. cerevisiae deletion strains, locus YNL153C, strain GIM3, hits give low values 1.02 and 0.986 | S. cerevisiae deletion strains, locus YNL175C, strain NOP13, hits give low values 0.996 | S. cerevisiae deletion strains, locus YNL183C, strain NPR1, hits give low values 0.991 | S. cerevisiae deletion strains, locus YNL197C, strain WHI3, hits give low values 0.995 | S. cerevisiae deletion strains, locus YNL209W, strain ssb2, hits give low values 0.988 | S. cerevisiae deletion strains, locus YNL224C, strain SQS1, hits give low values 1.02 | S. cerevisiae deletion strains, locus YNL233W, strain BNI4, hits give low values 1.01 | S. cerevisiae deletion strains, locus YNL248C, strain rpa49, hits give low values 0.983 | S. cerevisiae deletion strains, locus YNL250W, strain rad50, hits give low values 1.01 | S. cerevisiae deletion strains, locus YNL271C, strain bni1, hits give low values 1.02 | S. cerevisiae deletion strains, locus YNL298W, strain CLA4, hits give low values 1.01 | S. cerevisiae deletion strains, locus YNL307C, strain MCK1, hits give low values 1 | S. cerevisiae deletion strains, locus YNL322C, strain KRE1 (second series), hits give low values 0.975 | S. cerevisiae deletion strains, locus YNL322C, strain KRE1, hits give low values 1.01 and 0.991 | S. cerevisiae deletion strains, locus YNR049C, strain mso1, hits give low values 0.994 | S. cerevisiae deletion strains, locus YNR052C, strain pop2, hits give low values 1.01 | S. cerevisiae deletion strains, locus YOL006C, strain TOP1, hits give low values 1.05 | S. cerevisiae deletion strains, locus YOL012C, strain htz1 1.02 | S. cerevisiae deletion strains, locus YOL147C, strain pex11, hits give low values 1 | S. cerevisiae deletion strains, locus YOR001W, strain rrp6, hits give low values 0.95 | S. cerevisiae deletion strains, locus YOR061W, strain CKA2, hits give low values 1.01 | S. cerevisiae deletion strains, locus YOR069W, strain VPS5, hits give low values 0.999 | S. cerevisiae deletion strains, locus YOR070C, strain gyp1, hits give low values 0.999 | S. cerevisiae deletion strains, locus YOR080W, strain dia2, hits give low values 0.967 | S. cerevisiae deletion strains, locus YOR083W, strain WHI5 (second series), hits give low values 1.01 | S. cerevisiae deletion strains, locus YOR083W, strain WHI5, hits give low values 0.962 | S. cerevisiae deletion strains, locus YOR106W, strain vam3, hits give low values 0.956 | S. cerevisiae deletion strains, locus YOR136W, strain idh2, hits give low values 1 | S. cerevisiae deletion strains, locus YOR144C, strain elg1, hits give low values 1 | S. cerevisiae deletion strains, locus YOR184W, strain ser1, hits give low values 0.989 | S. cerevisiae deletion strains, locus YOR231W, strain MKK1, hits give low values 1.02 | S. cerevisiae deletion strains, locus YOR265W, strain rbl2, hits give low values 0.988 | S. cerevisiae deletion strains, locus YOR270C, strain vph1, hits give low values 0.98 | S. cerevisiae deletion strains, locus YOR290C, strain snf2, hits give low values 1 | S. cerevisiae deletion strains, locus YOR316C, strain cot1, hits give low values 1.01 | S. cerevisiae deletion strains, locus YPL051W, strain arl3, hits give low values 0.991 | S. cerevisiae deletion strains, locus YPL055C, strain LGE1, hits give low values 1.01 | S. cerevisiae deletion strains, locus YPL078C, strain atp4, hits give low values 0.923 | S. cerevisiae deletion strains, locus YPL106C, strain sse1, hits give low values 0.979 | S. cerevisiae deletion strains, locus YPL240C, strain hsp82, hits give low values 0.99 | S. cerevisiae deletion strains, locus YPL241C, strain CIN2, hits give low values 1 | S. cerevisiae deletion strains, locus YPL256C, strain CLN2, hits give low values 1.04 | S. cerevisiae deletion strains, locus YPR119W, strain clb2, hits give low values 1.01 | S. cerevisiae deletion strains, locus YPR141C, strain kar3, hits give low values 1.01 | S. cerevisiae deletion strains, locus YPR163C, strain tif3, hits give low values 1.02 | S. cerevisiae deletion strains, locus YPR167C, strain met16, hits give low values 1 | S. cerevisiae deletion strains, strain wtn01, hits give low values 1.01 | S. cerevisiae strains, strain wild type, hits give low values 1.01
